IL1B secr inh: blocks inflammasome-driven IL-1 beta release. THP-1 LPS/ATP IL-1B secretion, AlphaLISA, 16 h; stronger effect = lower value. activity change, % at 57.5 µM. hit rate 4.7% among 360,000; in the data active = activity change below about -50%; inconclusive = mostly about -30% to -49%
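THP-1 cells pretreated 1 hr with compounds (up to 57.5 uM final), then stimulated with LPS (250 ng/mL final) plus ATP (1.25 mM final); secreted IL-1B measured by AlphaLISA after 16 hr, decreased signal indicating inhibition.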
TDP1 cell CPT: DT40-hTDP1 cell growth loss with CPT. Potency, µM (series often up to 46.2 µM), inactives show at the top dose activity change, negative = growth inhibition, actives largely listed as inhibitors. hit rate 12% among 420,000. chicken DT40 Tdp1-/-;hTDP1 cells + 20 nM CPT, ATP luminescence, 48 h; note: potency is the fitted concentration of half-maximal effect; nearly all actives have a fitted effect of over 55% in size
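Chicken DT40 Tdp1-/- cells stably complemented with human TDP1 were seeded at 400 cells/well in medium containing 20 nM camptothecin, exposed to pin-transferred compounds, and grown at 37 °C for at least 48 hr. Viability was read as ATP luminescence.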
HT1080-NT tox: kills 2HG-producing HT-1080-NT fibrosarcoma cells. Potency, µM (doses to about 46.1 µM), for inactives: at the highest dose activity, negative = less viability, most hits filed as cytotoxic. hit rate 1.6% among 360,000. HT-1080-NT fibrosarcoma viability, CellTiter-Glo ATP luminescence, 48 h;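 note: NT is the 2HG producing partner of a matched IDH1 knockdown line; potency is the fitted concentration of half-maximal effect; 0% = DMSO-treated cells and -100% = media-only wells without cells; nearly all actives have a fitted effect of over 55% in size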
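A 48-hour cytotoxicity screen used HT-1080-NT cells plated 2 hours before compound delivery. ATP-based CellTiter-Glo luminescence measured viability, normalized to DMSO and no-cell controls.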
DT40 TDP1 no CPT: qHTS for Inhibitors of human tyrosyl-DNA phosphodiesterase 1 (TDP1): qHTS in cells in absence of CPT. DT40 Tdp1-/- hTDP1 cells, no CPT, ATP luminescence, 48 h. Potency, µM (titrated, usually from 46.2 µM), for inactives: top-dose activity change, negative = growth inhibition, actives largely listed as inhibitors. hit rate 15% among 420,000. AID 686978, 2013; note: potency is the fitted concentration of half-maximal effect; nearly all actives have a fitted effect of over 55% in size
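Luminescent ATP content (CellTiter-Glo) served as the growth readout. Knockout chicken DT40 cells expressing human TDP1 were exposed to compounds without camptothecin for a minimum 48 hr at 37 °C.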
HT1080 IDH1KD tx: toxicity to HT-1080 IDH1 knockdown cells (counter line). AID 686971. Potency, µM (series often up to 46.1 µM), inactives show at the top dose activity, negative = toxicity, most hits filed as cytotoxic. HT-1080 IDH1 knockdown viability, ATP luminescence, 48 h. hit rate 2% among 360,000;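 note: potency is the fitted concentration of half-maximal effect; 0% = DMSO wells and -100% = cell-free medium wells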
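Luminescent ATP read-out (CellTiter-Glo, 10 min at room temperature) after 48 h compound exposure at 37 °C gave viability of IDH1-knockdown HT-1080 cells. Activity was normalised to DMSO and cell-free wells, then fitted as concentration-response curves.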
12-LOX inh: ALOX12 (human) lipoxygenase inhibition; purified 12hLO, xylenol orange hydroperoxide absorbance; Potency, µM (titrated, usually from 108 µM), for inactives: at the top dose activity change, negative = inhibition, actives largely listed as inhibitors; hit rate 1.1% among 580,000; AID 1671190; note: potency is the fitted concentration of half-maximal effect
Target sequence (P18054 whole entry, looked up): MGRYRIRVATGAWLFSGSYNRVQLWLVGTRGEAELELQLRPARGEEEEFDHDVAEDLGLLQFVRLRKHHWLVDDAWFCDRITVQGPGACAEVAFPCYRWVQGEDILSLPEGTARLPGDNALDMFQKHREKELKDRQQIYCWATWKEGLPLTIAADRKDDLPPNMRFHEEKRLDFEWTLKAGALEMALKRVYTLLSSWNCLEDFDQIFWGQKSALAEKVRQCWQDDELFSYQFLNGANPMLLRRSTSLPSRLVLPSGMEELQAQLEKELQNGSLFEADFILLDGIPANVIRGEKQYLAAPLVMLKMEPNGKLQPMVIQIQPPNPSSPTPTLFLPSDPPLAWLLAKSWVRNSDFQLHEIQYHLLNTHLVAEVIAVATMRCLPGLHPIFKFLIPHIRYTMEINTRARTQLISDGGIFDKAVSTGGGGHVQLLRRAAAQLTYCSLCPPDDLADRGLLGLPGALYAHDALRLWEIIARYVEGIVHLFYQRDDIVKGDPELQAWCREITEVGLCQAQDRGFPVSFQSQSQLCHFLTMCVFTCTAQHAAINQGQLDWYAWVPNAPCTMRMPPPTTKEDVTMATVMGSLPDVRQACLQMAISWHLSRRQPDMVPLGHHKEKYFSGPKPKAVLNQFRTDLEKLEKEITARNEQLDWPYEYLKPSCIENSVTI
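Hydroperoxide product was detected by ferrous iron/xylenol orange as the 573 to 405 nm absorbance ratio. Arachidonic acid at 40 uM (final) was turned over for 30 min at room temperature by 150 nM human 12hLO, pH 7.0 Hepes buffer, after 15 min compound preincubation.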
* marks the source's active call; other numbers are inactive results; ! = not confirmed by another sample; [ ] = dose if it differs, or a comment. The full list was thinned out, with hits kept by preference. Unless noted, calls come from the whole dose curve; as a rule, active = well fitted curve in the direction sought with a large enough effect; inconclusive = small, poorly fitted or top-dose-only effect, or another doubt; inactive = no such curve, though single readings can be large; an effect the other way counts as inactive or inconclusive. Unless noted, % is set by controls: 0 for no effect and ±100 for the full control effect.

Screening C#C[C@@H]1CC2C3CCC4=CC(=O)CCC4C3CCC2(CC)C1O (stereo partly drawn) returned 12-LOX inh 0.7%.
`O=C(c1cc(Br)c[nH]1)C(Cl)(Cl)Cl` gave 12-LOX inh -19.2%.
CNc1ccc(C(=O)CC(O)CCC(C)C2OC(=O)CC(O)CC(=O)CC(O)CC(O)CC(O)CC(O)CC3(O)CC(O)C(C(=O)OC)C(CC(O[C@@H]4O[C@H](C)[C@@H](O)[C@H](N)[C@@H]4O)/C=C/C=C/C=C/C=C/C=C/C=C/C=C/C2C)O3)cc1 (stereo partly drawn) was read as TDP1 cell CPT 3.2% and DT40 TDP1 no CPT -24.1%.
For CCOc1c(Cl)cc(CNC(C)C(O)c2ccccc2)cc1OC (stereo not drawn) the results were IL1B secr inh -5.7, TDP1 cell CPT -12.1%, HT1080-NT tox 8.4%, DT40 TDP1 no CPT -12.4%, HT1080 IDH1KD tx -0.1% and 12-LOX inh 7.1%.
For COc1ccc(CNCCc2ccc(Cl)cc2)c(OC)c1OC the results were IL1B secr inh -16.6, TDP1 cell CPT 16.4µM*, HT1080-NT tox -12.7%, DT40 TDP1 no CPT 9.2µM*, HT1080 IDH1KD tx -1.5% and 12-LOX inh inconclusive.
O=C1c2cccc3cc([N+](=O)[O-])cc(c23)C(=O)N1c1ccccc1O was read as IL1B secr inh 18.1, TDP1 cell CPT 20.6µM*, HT1080-NT tox -4.5%, DT40 TDP1 no CPT 16.4µM*, HT1080 IDH1KD tx 3.3% and 12-LOX inh -50.1%.
`CN(C)c1ccc(CNC(=O)Cn2c(=O)oc3cc(S(=O)(=O)N4CCCCCC4)ccc32)cc1` gave TDP1 cell CPT 11.6µM*, DT40 TDP1 no CPT -28.3% and 12-LOX inh inconclusive.
Screening CCNC(=O)NC(=O)COC(=O)c1cn(C)c2ccccc12 returned 12-LOX inh 41.8%.
Screening CC(C)Nc1ccc(Nc2ccccc2)cc1 returned IL1B secr inh -94.7*, TDP1 cell CPT 6.51µM*, DT40 TDP1 no CPT 6.51µM* and 12-LOX inh inconclusive.
For COC(=O)C1=C(c2ccc(-c3ccccc3)c(F)c2)C[C@@H]2CC[C@H]1N2C(=O)NCCOc1ccccc1Cl the results were IL1B secr inh inconclusive, TDP1 cell CPT inconclusive, HT1080-NT tox -24.9%, DT40 TDP1 no CPT inconclusive, HT1080 IDH1KD tx -16.5% and 12-LOX inh 5.5%.
Screening CC(NC(C)(C)C)C(=O)c1cccc(Cl)c1 (stereo not drawn) returned IL1B secr inh 19.8, TDP1 cell CPT -2.7%, HT1080-NT tox 16.4%, DT40 TDP1 no CPT 16.4µM*!, HT1080 IDH1KD tx 7.7% and 12-LOX inh -5.1%.
`Oc1ccc2c3c1OC1c4oc5ccccc5c4C[C@@]4(O)[C@@H](C2)N(CC2CC2)CC[C@]314` (stereo partly drawn) gave IL1B secr inh -50.1*, TDP1 cell CPT -25.3%, HT1080-NT tox inconclusive, DT40 TDP1 no CPT inconclusive, HT1080 IDH1KD tx inconclusive and 12-LOX inh 1.7%.
For CCc1cccc(CC)c1N(COC)C(=O)CCl the results were IL1B secr inh -19.0, TDP1 cell CPT 20.6µM*!, DT40 TDP1 no CPT inconclusive and 12-LOX inh -7.1%.
Screening COc1cc(C2c3cc4c(c(O)c3CC3COC(=O)C32)OCO4)cc(OC)c1O (stereo not drawn) returned TDP1 cell CPT 0.0708µM*, DT40 TDP1 no CPT inconclusive and 12-LOX inh inconclusive.
Screening O=C(NC[C@H]1C[C@@H]2CCN1C[C@@H]2CN1CCN(c2ccccn2)CC1)Nc1ccsc1 returned 12-LOX inh 74.0%.
COc1ccc(CNC(=O)Cn2c(=O)oc3cc(S(=O)(=O)N4CCCC4)ccc32)cc1 was read as IL1B secr inh -6.2, TDP1 cell CPT 18.4µM*, HT1080-NT tox -22.9%, DT40 TDP1 no CPT inconclusive, HT1080 IDH1KD tx -12.1% and 12-LOX inh -6.4%.
Screening Cc1ccccc1CN1CCc2nc(N3CCN(c4ccccn4)CC3)ncc2C1 returned TDP1 cell CPT inconclusive, DT40 TDP1 no CPT inconclusive and 12-LOX inh -26.4%.

Source: PubChem BioAssay (National Center for Advancing Translational Sciences (NCATS))
